AmpC no deterg = inhibitors of E. coli AmpC beta-lactamase without detergent | AmpC nitrocefin hydrolysis, absorbance 480 nm, 0.0001% Triton | Potency, µM (titrated, usually from 57.1 µM), without a hit: at the highest dose activity change, negative = inhibition, usual class: inhibitors | AID 485341 | 330,000 compounds, 0.52% hits | P00811;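 note: plate controls were no compound for no effect and no enzyme for full effect; nearly all actives have a fitted effect of over 20% in size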
Target sequence (P00811 whole entry, looked up): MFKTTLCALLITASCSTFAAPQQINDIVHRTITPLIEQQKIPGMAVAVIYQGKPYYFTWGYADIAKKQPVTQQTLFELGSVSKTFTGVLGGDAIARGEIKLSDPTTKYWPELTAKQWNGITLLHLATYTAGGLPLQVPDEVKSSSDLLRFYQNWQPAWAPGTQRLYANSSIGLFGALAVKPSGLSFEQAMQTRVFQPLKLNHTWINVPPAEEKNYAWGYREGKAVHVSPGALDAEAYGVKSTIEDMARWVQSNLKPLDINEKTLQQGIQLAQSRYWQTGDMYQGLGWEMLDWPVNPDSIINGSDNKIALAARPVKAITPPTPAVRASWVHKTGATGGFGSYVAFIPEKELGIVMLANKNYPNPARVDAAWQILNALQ
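20 mM phosphate pH 7.0 + 0.01% (detergent screen) or 0.0001% Triton X-100; 5.3 nM AmpC reagent; cpd preinc 15 min RT; nitrocefin (800 uM stock) to start; A480 q20 s × 4 min; Activity was normalised to no-enzyme and no-compound control wells.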
Giardia FBPA inh = inhibitors of Giardia lamblia fructose-1,6-bisphosphate aldolase | A8B2U2 | purified Giardia FBPA | Potency, µM (series often up to 59.6 µM), without a hit: at the top dose activity, negative = inhibition, usual class: inhibitors | 290,000 compounds, 0.71% hits | AID 2451; note: nearly all actives have a fitted effect of over 55% in size
Target sequence (A8B2U2 whole entry, looked up): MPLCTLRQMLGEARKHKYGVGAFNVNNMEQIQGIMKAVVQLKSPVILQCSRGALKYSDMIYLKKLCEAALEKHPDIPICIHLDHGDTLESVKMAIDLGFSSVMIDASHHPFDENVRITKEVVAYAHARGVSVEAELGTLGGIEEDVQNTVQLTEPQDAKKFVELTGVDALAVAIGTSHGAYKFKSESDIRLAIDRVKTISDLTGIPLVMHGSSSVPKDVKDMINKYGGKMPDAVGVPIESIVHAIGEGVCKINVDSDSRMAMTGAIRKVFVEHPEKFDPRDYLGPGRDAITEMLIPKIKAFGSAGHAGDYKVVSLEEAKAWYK
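40 nM FBPA preincubated 10 min at RT with compound (up to 57.5 uM final), then substrate plus GAPDH/TPI/NAD/arsenate coupling and diaphorase/resazurin added. Fluorescence read after 20 min at RT, 525/598 nm.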
TbPYK inhibitor = blocks Trypanosoma brucei pyruvate kinase; TbPYK enzyme, Kinase-Glo Plus ATP luminescence, 45 min; Potency, µM (series often up to 76.8 µM), inactives show at the top dose activity, negative = inhibition, hits mostly inhibitors; 410,000 compounds, 0.12% hits; AID 624173; note: nearly all actives have a fitted effect of over 50% in size
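Luminescence from Kinase-Glo Plus, added after a 45-minute room-temperature reaction, served as the end-point read-out. The enzyme and substrate were preincubated with compound before ADP (130 uM final) initiated turnover. Concentration-effect curves came from normalized qHTS data.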
LmPK inh = blocks Leishmania mexicana pyruvate kinase activity; Q27686; purified LmPK, Kinase-Glo ATP luminescence, 1 h; Potency, µM (top dose mostly 57.5 µM), for inactives: top-dose activity change, negative = inhibition, actives largely listed as inhibitors; 290,000 compounds, 0.37% hits
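Screened at intermediate enzyme activity to detect both inhibitors and activators: LmPK at 0.1 nM, with a 0.5 nM enzyme column as activation reference. PEP 0.5 mM, ADP 0.1 mM; ATP detected by luminescence after 1 h.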
AmpC detergent = AmpC beta-lactamase inhibition with detergent present; P00811; AmpC hydrolysis of nitrocefin, absorbance 480 nm, 0.01% Triton; Potency, µM (top dose mostly 114 µM), for inactives: top-dose activity change, negative = inhibition, most hits filed as inhibitors; 370,000 compounds, 0.041% hits;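 note: 0% = no-compound wells and -100% = no-enzyme wells; nearly all actives have a fitted effect of over 25% in size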
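20 mM phosphate pH 7.0 + 0.01% (detergent screen) or 0.0001% Triton X-100; 5.3 nM AmpC reagent; cpd preinc 15 min RT; nitrocefin (800 uM stock) to start; A480 q20 s × 4 min; Activity was normalised to no-enzyme and no-compound control wells.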
RE007 growth inh = less growth of the S. pombe RE007 Vpr strain; Potency, µM (doses to about 92.2 µM), without a hit: top-dose activity change, negative = less growth, usual class: inhibitors; AID 651644; 360,000 compounds, 0.21% hits; S. pombe RE007 Vpr strain, BacTiter-Glo ATP luminescence, 24 h; active = well fitted falling curve with a large enough effect; inconclusive = small, poorly fitted or top-dose-only effect; inactive = no such curve, though single readings can be large or run the other way; note: nearly all actives have a fitted effect of over 50% in size
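Fission yeast RE007 carrying one integrated HIV-1 vpr copy, seeded at OD 0.01 in PMG+AL medium with 23 nL pinned compound. Grown 24 h at 30 degrees; viability read by BacTiter-Glo luminescence after 5 min.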
* = called active by the depositor; ? = inconclusive; · = no result shown; ! = repeats disagree; [ ] = another dose, or the depositor's remark. Compounds with a hit are over-represented: about 1.4% of the library has one in this group of screens. Unless noted, calls come from the whole dose curve; as a rule, active = well fitted curve in the direction sought with a large enough effect; inconclusive = small, poorly fitted or top-dose-only effect, or another doubt; inactive = no such curve, though single readings can be large; an effect the other way counts as inactive or inconclusive. Unless noted, % is set by controls: 0 for no effect and ±100 for the full control effect; potency is the fitted concentration of half-maximal effect.

SMILES	AmpC no deterg	Giardia FBPA inh	TbPYK inhibitor	LmPK inh	AmpC detergent	RE007 growth inh
O=c1c2c3c(sc2nc2n1CCCS2)CCCC3	5%	0%	-1%	0%	-8%	?
CN=c1scc(C)n1/N=C/c1ccc(O)c(O)c1O	-37%	3.2µM*	?	?	6%	?
O=C(CNC(=O)c1cccc(F)c1)N/N=C/c1cc(Br)ccc1OC(=O)/C=C/c1ccco1	16µM*	-20%	-1%	6%	-6%	15%
O=C(O)c1cccc(C(=O)O)n1	-14%	28µM*	·	1%	?	·
CCOC(=O)c1c(NS(=O)(=O)c2ccc(Br)cc2)sc2c1CCC2	·	·	28µM*	·	·	9%
CCN(CC)c1ccc(NC(=O)c2nc3nc(C)cc(C(F)F)n3n2)cc1	3.2µM*	-21%	-7%	-1%	9%	-10%
CCC1Oc2ccccc2N(CC(=O)NCc2ccccc2)C1=O (stereo not drawn)	·	·	12%	·	8%	·
COC(=O)C1CCN(C2CC(=O)N(c3cc(C)cc(C)c3)C2=O)CC1 (stereo not drawn)	0%	1%	3%	2%	-11%	35µM*
Cc1cccc(N=C2c3cc([N+](=O)[O-])ccc3-c3c2cc([N+](=O)[O-])cc3[N+](=O)[O-])c1	·	·	-1%	·	·	22µM*
C=CCn1c(NCc2cc(Cl)ccc2O)nc2ccccc21	14µM*	-2%	-2%	-5%	-17%	-5%
O=S(=O)(c1ccc(Br)cc1)c1nc(-c2ccco2)oc1SCc1ccccc1Cl	·	·	-16%	·	7%	·
CCOc1cc2c3c(c1)C1(C(=O)N3C(C)(C)CC2C)C(C#N)=C(N)N2C(=C1C#N)Nc1ccccc12 (stereo not drawn)	13µM*	?	-1%	1%	1%	-10%
Cc1ccc(NC2=CC(=O)C(=O)c3ccccc32)cc1	-12%	5.6µM*	0%	-17%	-10%	?
C=CCn1c(-c2ccccc2)c[nH]c1=S	-18%	-19%	?	13µM*	0%	11%
c1ccc2nc3c(nc2c1)CCc1nonc1-3	-16%	-4%	-3%	4%	-3%	-17%
O=C(NCCc1ccccc1)c1ccc2c(c1)N(Cc1ccccc1)C(=O)CS2=O (stereo not drawn)	5µM*	1%	-6%	4%	?	-14%
Cc1ccc(CNC(=O)c2cc(-c3ccc(C)cc3)nc3n[nH]c(-c4cccc([N+](=O)[O-])c4)c23)cc1	·	·	13%	·	6%	·
O=C(Nc1c2c(nn1-c1ccc(Cl)cc1)CS(=O)(=O)C2)c1ccc(Br)cc1	·	·	-5%	·	4%	·
COc1cc2c(C(=O)N(C)c3cc(Cl)ccc3OC)cn(CC(C)C)c(=O)c2cc1OC	·	·	1%	·	-4%	·
CCOC(=O)c1[nH]c2ccc(C)cc2c1N	-6%	-19%	-23%	13µM*	-8%	-2%
CCOC(=O)N1CCC(c2cc(=O)n3[nH]c(C)c(-c4ccc(F)cc4)c3n2)CC1	25µM*	17%	-4%	-3%	?	7%
COc1ccc(CCC(=O)NCc2nc3cccnc3n2Cc2ccc(C)cc2)cc1	·	·	-7%	·	6%	·
CC1=C(C(=O)NC2CCCC(C)C2C)C2(CCCCC2)OC1=O (stereo not drawn)	35µM*	-3%	0%	1%	-4%	10%
Cn1c(SCc2ccccc2)nnc1-c1c[nH]c2ccccc12	25µM*	5%	-1%	-5%	?	-7%
CCOC(=O)C1CCCN(CC(=O)Nc2c(F)c(F)c(F)c(F)c2F)C1 (stereo not drawn)	27%	4%	1%	5%	-10%	-16%
SMILES	AmpC no deterg	Giardia FBPA inh	TbPYK inhibitor	LmPK inh	AmpC detergent	RE007 growth inh
c1ccc(-c2ccccc2OCCCN2CCCC2)cc1	19%	-18%	3%	-1%	-4%	-6%
COC(=O)c1ccc2nc(-c3ccc4c(c3)OCO4)cn2c1	-6%	-1%	-12%	?	7%	-16%
O=S(=O)(Nc1ccc2nc(-c3ccc(Br)o3)[nH]c2c1)c1ccccc1	25µM*	-21%	·	2%	-3%	·
O=C(Nc1ccncc1)Nc1ccc(Br)cc1Cl	7.9µM*	5%	1%	7%	?	-2%
O=C(Nc1ccc(F)cc1)Nc1ccc(N2CCOCC2)c2nonc12	-8%	-27%	1%	-8%	-8%	-18%
O=C(N/N=C1\CCc2ccccc21)c1ccccc1O	-27%	-29%	-10%	13µM*	0%	-5%
O=C(Nc1ccccc1)Nc1n[nH]c2nnc(-c3ccccc3)c(-c3ccccc3)c12	32µM*	?	0%	-7%	-6%	4%
Cc1ccc(/C=C2/NC(=O)N(Cc3ccc(Br)cc3)C2=O)o1	2.5µM*	?	?	-2%	-6%	·
C#CCOc1ccccc1/C=N/NC(=O)c1ccccc1OCc1ccccc1	20µM*	·	1%	-3%	-9%	-10%
CCOc1ccc(CCNC(=O)c2cn(CC)c3ccc(S(=O)(=O)N4CCc5ccccc5C4)cc3c2=O)cc1OCC	·	·	0%	·	2%	·
CCOC(=O)CNCCC(=O)c1ccc(Br)cc1	1%	-13%	-9%	-1%	-21%	35µM*
Cc1cc(C)n2nc(S(=O)(=O)N(C)Cc3ccccc3)nc2n1	-10%	10%	-2%	2%	?	3%
COc1cc(NC(=O)CCn2c(-c3ccccc3)cc(C(C)=O)c2C)cc(OC)c1	·	·	0%[15.4 µM]	·	0%	·
CCOc1ccc(NC(=O)CC2C(=O)N(c3ccc(F)cc3)C(=O)N2CCc2sccc2C)cc1 (stereo not drawn)	·	·	1%	·	-3%	·
CC(=O)Nc1ccc(NC(=O)/C=C/c2ccc3c(c2)OCO3)cc1	-17%	-3%	-8%	1%	-5%	-10%
CCCCn1c(=O)[nH]c2nc3cc(N)ccc3nc2c1=O	-36%	0.14µM*	-4%	0%	-4%	0%
N#CC1=C(N)OC2=C(CC/C2=C\c2ccccc2Cl)C1c1ccccc1Cl (stereo not drawn)	-57%	-10%	0%	1%	-3%	-25%
COCCN1CCc2nc(SCC(=O)Nc3ccc(C)c(Cl)c3)[nH]c(=O)c2C1	·	·	2%	·	25%	·
CCn1cc2nc(SCC(=O)Nc3cc(OC)ccc3OC)n(Cc3ccc(Cl)cc3)c(=O)c2n1	·	·	-1%	·	16%	·
CC(=O)Oc1cccc(N2C(=O)C3C4C=CC(C4=C(C)C)C3C2=O)c1 (stereo not drawn)	-15%	2%	-23%	-1%	-9%	35µM*
COc1ccc(Br)cc1/C=N/N1C(=O)CSC1=S	28µM*	-10%	-4%	6%	?	-7%
COc1cc(NC(=O)CN(C)CCOc2ccccc2)c(C)cc1[N+](=O)[O-]	115%	3%	-6%	2%	-4%	-26%
O=C(c1cccnc1)N1CCN(C/C=C/c2ccccc2)CC1	-4%	4%	1%	-1%	3%	-9%
O=C1/C(=C/C=C/c2ccco2)SC(=S)N1c1ccc(O)cc1	16µM*	?	-9%	3%	-1%	-15%
